# Laboratory results: the supplement of paper PMC7156485
# ± gives the standard deviation of the averaged measurements.
# Tests used:
# Conditions in all cases: concentration: 10 µM; 24 h
# HCC1569 [1] = assay: cell number relative to DMSO (% of DMSO); higher = more cells (less growth inhibition / toxicity)
# In short: (§1)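 Compounds were applied at 10 µM for 24 h at 37 °C, in triplicate, to HCC1569 and TDF cells. The cells were then fixed and stained for H1.0, and nuclei were counterstained with DAPI. Nuclear H1.0 intensity or cell number is reported relative to the plate control as a percent, taking the median of replicates. Smoothing for positional effects was applied to HCC1569 values only.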
# TDF [2] = assay: as above
# In short: as §1
# TDF [3] = assay: H1.0 immunofluorescence intensity relative to DMSO (% of DMSO); higher = stronger H1.0 induction, active = 120 or more
# In short: as §1
# HCC1569 [4] = assay: H1.0 immunofluorescence intensity relative to DMSO (% of DMSO); higher = stronger H1.0 induction, active = 140 or more
# In short: as §1
# 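Throughout, for H1.0 immunofluorescence intensity relative to DMSO: TDF is a line of transformed human dermal fibroblasts of mesenchymal origin.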
# 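Throughout, for cell number relative to DMSO: TDF denotes transformed human dermal fibroblasts of mesenchymal origin.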
Structure (SMILES),cell number (HCC1569 [1]),cell number (TDF [2]),H1.0 immunofluorescence intensity (TDF [3]),H1.0 immunofluorescence intensity (HCC1569 [4])
COc1ccc(-c2cnc3c(-c4ccsc4)cnn3c2)cc1 [VEGF Receptor 2 Kinase Inhibitor IV],94.9,95.5,89 (inactive),109 (inactive)
C[C@@H]([C@@H](O)c1ccc(O)cc1)N1CCC(O)(c2ccccc2)CC1,102,91.1,94.7 (inactive),105 (inactive)
CC(N)=NCCC[C@H](N)C(=O)O.Cl [L-N5-(1-Iminoethyl)ornithine hydrochloride],101,108,92.8 (inactive),93.3 (inactive)
CC1C(=O)N=C2Nc3cccc(Cl)c3CN21 (stereo not given) [Quazinone],111,106,94.9 (inactive),96.3 (inactive)
CCC=CCC=CCC=CCCCCCCCCCC(=O)O [Eicosatrienoic acid],101 ± 2.8,96.7 ± 14,100 (inactive),99.5 (inactive)
O=P(O)(O)C(O)(Cn1ccnc1)P(=O)(O)O [Zoledronic acid],99,89,94 (inactive),100 (inactive)
CCCCCCCCC=CCCCCCCCCC(=O)O [10(Z)-Nonadecenoic acid],102,94.1,95.6 (inactive),106 (inactive)
Nc1nc2ccc(OC(F)(F)F)cc2s1 [Riluzole],98.4,98.6,94.6 (inactive),94.6 (inactive)
CCCCCCCCCCCCCCC(O)C(O)C(N)CO (stereo not given) [Phytosphingosine],98.8,75.6,124 (active),104 (inactive)
CCCCCCCCCCCC=CCCCCCCC(=O)O [8(Z)-Eicosenoic acid],103,105,100 (inactive),103 (inactive)
Br.C=CCN1CCc2c(cc(O)c(O)c2Cl)C(c2ccccc2)C1 (racemic),94.1,79.4,96.2 (inactive),107 (inactive)
O=C(C=Cc1ccc(O)cc1)c1ccc(O)cc1O [Isoliquiritigenin],96.3,99.6,89.2 (inactive),100 (inactive)
CCOC([O-])=Nc1c[n+](N2CCOCC2)no1 [Molsidomine],106 ± 1.7,96.4 ± 7.5,101 (inactive),94 (inactive)
Cc1cccc(C)c1OCC(N)C(C)C.I (stereo not given),103,108,91.3 (inactive),94.3 (inactive)
O=C(Cc1ccc(Cl)c(Cl)c1)OCCN1CCCC1.O=C(O)C(=O)O [AC 915 oxalate],101,105,92.1 (inactive),99 (inactive)
"COc1cc2c3cc1Oc1cc(ccc1O)CC1c4c(cc(OC)c(O)c4Oc4ccc(cc4)CC3N(C)CC2)CC[N+]1(C)C.Cl.[Cl-] (single isomer, unassigned; (+)) [(+)-Tubocuraraine chloride]",108,109,93.2 (inactive),99.2 (inactive)
Cl.Cl.NCCc1cnc[nH]1 [Histamine dihydrochloride],99.6,105,92.1 (inactive),86.6 (inactive)
CN1C2CCCC1CC(NC(=O)c1nn(C)c3ccccc13)C2 (stereo not given) [Granisetron],93.7,93.9,104 (inactive),102 (inactive)
N=c1nc(N2CCCCC2)cc(N)n1O [Minoxidil],99.9 ± 3.1,105 ± 3.1,92 (inactive),103 (inactive)
CC(C)NCC(O)COc1ccc(CC(N)=O)cc1 (stereo not given) [Atenolol],99.9,102,94.7 (inactive),113 (inactive)
CC(=O)OC1CC2(C)C(CC(O)C3C4(C)CCC(O)C(C)C4CCC32C)C1=C(CCC=C(C)C)C(=O)[O-].[Na+] (stereo not given) [Fusidic acid sodium],105,113,89.5 (inactive),83.5 (inactive)
CC(CCc1ccc(O)cc1)NCCc1ccc(O)c(O)c1.Cl (stereo not given) [Dobutamine.HCl],104,111,83.4 (inactive),105 (inactive)
CC(C=CC1=C(C)CCCC1(C)C)=CC=CC(C)=CC(=O)Nc1ccc(O)cc1 [Retinoic acid p-hydroxyanilide],42.9,85.3,100 (inactive),185 (active)
CCC(=O)OC1(C(=O)CCl)C(C)CC2C3CCC4=CC(=O)C=CC4(C)C3(F)C(O)CC21C (stereo not given) [Clobetasol Propionate],109,114,87.8 (inactive),100 (inactive)
"c1ccc(-c2ccccn2)nc1 [2,2'-Bipyridyl]",107,95,104 (inactive),102 (inactive)

Structure (SMILES),cell number (HCC1569 [1]),cell number (TDF [2]),H1.0 immunofluorescence intensity (TDF [3]),H1.0 immunofluorescence intensity (HCC1569 [4])
Cc1cc(C(C)(C)C)c(O)c(C)c1CC1=NCCN1.Cl [Oxymetazoline.HCl],102,97.8,98.5 (inactive),98.2 (inactive)
Oc1cc2c(cc1O)C(c1ccccc1)CNCC2 (racemic),101,113,92.2 (inactive),93.5 (inactive)
COC(=O)Nc1nc2ccc(C(=O)c3ccc(F)cc3)cc2[nH]1 [Flubendazole],65.9,9.66,151 (active),168 (active)
N#Cc1c(O)c2c(-c3ccc(-c4ccccc4O)cc3)csc2[nH]c1=O,102,92.5,98.8 (inactive),96.3 (inactive)
C[n+]1ccccc1CC(=O)c1ccc(Br)cc1.[I-] [2-[2-(4-bromophenyl)-2-oxoethyl]-1-methylpyridinium iodide],98.7,87.6,96.4 (inactive),97.5 (inactive)
CCN(CC)CCNC(=O)c1ccc(NC(C)=O)cc1.Cl [N-Acetylprocainamide hydrochloride],104,110,105 (inactive),116 (inactive)
COc1cc2nc(N3CCN(C(=O)C4CCCO4)CC3)nc(N)c2cc1OC.Cl (stereo not given) [Terazosin hydrochloride],100,95.1,92.6 (inactive),102 (inactive)
CC(C)(Oc1ccc(C2CC2(Cl)Cl)cc1)C(=O)O (stereo not given) [Ciprofibrate],104,110,97.8 (inactive),98.1 (inactive)
Cc1ccc([N+](=O)[O-])cc1S(=O)(=O)N(C)N=Cc1cnc2ccc(Br)cn12,52,11.6,111 (inactive),104 (inactive)
CS(=O)(=O)O.NC(=NC(=O)c1nc(Cl)c(N)nc1N)Nc1ccccc1 [Phenamil methanesulfonate],103,116,88.9 (inactive),96.1 (inactive)
S=C(NCc1ccc2c(c1)OCO2)N1CCN(c2ncnc3c2oc2ccccc23)CC1,65.5,72.6,103 (inactive),132 (inactive)
COc1cc(CNC(=O)CCCCC=CC(C)C)ccc1O [Capsaicin],99 ± 1.3,99.2 ± 2.3,93.8 (inactive),95.8 (inactive)
CC(C)=CCCC(C)=CCCC(C)=CCSc1ccccc1C(=O)O [Farnesylthiosalicylic acid],93.9,99.9,90.7 (inactive),94.5 (inactive)
CC1CC2C3CCC4=CC(=O)C=CC4(C)C3(F)C(O)CC2(C)C1(O)C(=O)CO (stereo not given) [Betamethasone],97.2,106,75.2 (inactive),99.5 (inactive)
Cl.N=c1ccn2c(n1)OC1C(O)C(CO)OC12 (stereo not given) [Ancitabine hydrochloride],73.5,50.3,109 (inactive),92 (inactive)
CN(C)CCC(c1ccc(Br)cc1)c1ccccn1.O=C(O)C=CC(=O)O (racemic),101,98.7,97.9 (inactive),94.6 (inactive)
O=C1NC(=O)C(c2ccccc2[N+](=O)[O-])=C1Nc1ccc(O)c(Cl)c1,96.8,107,97.8 (inactive),111 (inactive)
"CCCCCC=CCC=CCCCCCCCCCCC(=O)O [12(Z), 15(Z)-Heneicosadienoic acid]",100,103,94.4 (inactive),105 (inactive)
C#CCN(C)Cc1ccccc1.Cl [Pargyline hydrochloride],114,105,91.7 (inactive),101 (inactive)
O=C([O-])CCC(NC(=O)c1ccccc1C(=O)[O-])C(=O)[O-].[Na+].[Na+].[Na+] [Phthalamoyl-L-glutamic acid trisodium],61.8,103,89.2 (inactive),170 (active)
"COc1ccc2cc(C(C)C(=O)[O-])ccc2c1.[Na+] (single isomer, unassigned; (-)) [(-)-Naproxen sodium]",105,93.1,96.1 (inactive),102 (inactive)
"O=c1[nH][nH]c2nnc(-c3c(-c4ccccc4)nn4ccccc34)cc12 [ERK Inhibitor II,                   Negative control]",98.3,98.8,95.5 (inactive),122 (inactive)
Cl.Clc1ccc2nsnc2c1NC1=NCCN1 [Tizanidine.HCl],118,116,104 (inactive),83.4 (inactive)
CC1OC(Oc2c(-c3cc(O)c(O)c(O)c3)oc3cc(O)cc(O)c3c2=O)C(O)C(O)C1O (stereo not given) [Myricitrin],103,101,94.8 (inactive),83.5 (inactive)
COc1cc2ccc(=O)oc2cc1O [Scopoletin],101,113,101 (inactive),88.9 (inactive)
